Assay outcomes (PubChem)
Shown are actives, neighbours in structure and some others; about 2.2% of the full set was active somewhere.
IEC-6 tox = cytotoxicity in IEC-6 intestinal epithelial cells, primary screen, cytotoxicity control for KLF5 inhibitor project, cell-based, luminescence; AID 1825, 2009; 290,000 compounds, 0.78% hits; inhibition, % at 5 µM; IEC-6 cytotoxicity, luminescence viability;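 further: 0% = plate median of test compound wells and 100% = cytotoxic reference compound wells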
Ba/F3 V617F tox = reduced viability of JAK2V617F-dependent Ba/F3 cells, primary screen, JAK2V617F inhibitor project, cell-based, Ba/F3 EpoR-JAK2V617F, luminescence. ATP luminescence. inhibition, % at 5.6 µM. 220,000 compounds, 1.1% hits. AID 1446, 2008;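 active means inhibition above the campaign mean plus 3 SD over all tested compounds, cut at about 24% in these data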;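 further: cytokine-independent growth of Ba/F3 cells driven by EpoR plus mutant JAK2; 0% = DMSO-treated cells and 100% = JAK inhibitor I control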
KLF5 inh = KLF5 expression inhibitors, primary screen, DLD-1 cells, luminescence. AID 1700, 2009. 290,000 compounds, 0.23% hits. DLD-1 KLF5 promoter-luciferase reporter. inhibition, % at 5 µM;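 active means inhibition above a per-plate limit of that plate's mean compound inhibition plus 3 SD, cut at about 60% in these data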;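 further: 0% = DMSO wells and 100% = LY294002 at 200 µM; higher means less KLF5 promoter-driven luciferase light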
APP transl inh = inhibitors of APP translation via 5'UTR reporter, primary screen, APP 5'UTR luciferase, SH-SY5Y cells; SH-SY5Y APP 5'UTR-luciferase reporter, luminescence; inhibition, % at 2 µM; 190,000 compounds, 0.82% hits; AID 1285, 2008;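 active means inhibition above a set limit, derived from the sample mean plus 3 SD, cut at about 45% in these data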
BaF3 parental = parental Ba/F3 cell viability inhibition, counter-screen for JAK2V617F inhibitor project, murine pro-B, CellTiter-Glo luminescence | AID 1486, 2009 | 220,000 compounds, 1.1% hits | CellTiter-Glo ATP luminescence | inhibition, % at 5.6 µM;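 active means inhibition above a per-campaign cutoff, the mean inhibition of all tested compounds plus 3 SD, cut at about 27% in these data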;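 further: 0% = DMSO wells and 100% = JAK Inhibitor I control wells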
aSyn 5UTR inh = MLPCN primary screen, SNCA 5' untranslated region; alpha-synuclein 5'UTR reporter, inhibitor activity; inhibition, % (tested at 7.5 µM); 300,000 compounds, 0.82% hits; AID 1813, 2009; in the data active means inhibition above about 60%;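 further: H4 neuroglioblastoma cells stably carrying SNCA 5'UTR luciferase fusion; 0% = DMSO wells and 100% = positive control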
IEC-6 cytotox cf = cytotoxic compounds in IEC-6 epithelial cells, confirmation, cytotoxicity control, cell-based, luminescence. IEC-6 rat intestinal epithelial viability. inhibition, % at 5 µM. AID 1907, 2009. 1,900 compounds, 63% hits. shares compounds with IEC-6 tox;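 further: 0% = vehicle and 100% = reference cytotoxic drug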
* = called active by the depositor; · = not tested or not shown. Unless noted, no stated cut-off is given here; in the data, active means inhibition above about 22%; inactive means the rest.

SMILES	IEC-6 tox	Ba/F3 V617F tox	KLF5 inh	APP transl inh	BaF3 parental	aSyn 5UTR inh	IEC-6 cytotox cf
O=C(NC1CCCCCC1)c1c2c(nc3ccccc13)CCN(Cc1ccccc1)C2	-2	-2	-13	-13	3	-57	·
O=C(NCC(c1cccs1)N1CCOCC1)c1ccc(Cl)s1 (stereo not drawn)	72*	74*	38	61*	69*	7	49*
Cc1cc(NCc2ccccn2)n2nc(C)c(-c3ccc(Cl)cc3)c2n1	12	-1	-6	·	0	·	·
CC(=O)C1=NN(c2ccccc2)C(c2ccc3c(c2)OCO3)N1c1ccc(N2CCOCC2)cc1 (stereo not drawn)	-4	1	-4	-7	0	-8	·
COc1ccc(-c2cn(-c3ccc(OC)cc3)c3[n+]2-c2ccccc2CC3)cc1	25*	95*	-31	-4	77*	0	26*
COC(=O)COc1ccc(/C=N/NC(=O)CN(c2ccccc2OC)S(=O)(=O)c2ccccc2)cc1	49*	·	-12	·	·	20	-8
O=C(CCl)N(c1ccccc1)C1CCS(=O)(=O)C1 (stereo not drawn)	-3	-1	-20	-2	6	-109	·
COc1ccc(-n2c(SCC(=O)Nc3ncc(Cl)cc3Cl)nc3ccccc32)cc1	69*	4	41	-10	7	30	39*
O=C(Cn1cc(C(F)(F)F)ccc1=O)NCc1ccc(F)cc1	-1	·	-66	·	·	-75	·
COc1ccc(NS(=O)(=O)c2cc(-c3cnc(C4CC4)o3)ccc2C)cc1	81*	·	41	·	·	82*	74*
CSc1ccc(CNC(=O)Cc2ccc(NC(=O)C3=C(C)OCCS3)cc2)cc1	27*	·	-40	·	·	-153	35*
Cc1cc(S(=O)(=O)NCc2ccccc2)ccc1OCC(=O)Nc1cccc([N+](=O)[O-])c1	0	-1	-5	8	5	32	·
Cc1[nH]c2ccc(-c3n[nH]c(=S)n3-c3ccc(Br)cc3)cc2c1C	50*	-2	-5	-14	3	1	44*
CN(C)C(=O)COC(=O)c1ccccc1Nc1ccc(SC(F)F)cc1	45*	4	-88	-19	10	-19	37*
CCc1c(C)nc2ncnn2c1NCCc1ccc(OC)cc1	24*	63*	17	20	57*	31	24*
c1ccc(-c2noc(-c3ccncc3)n2)nc1	29*	33*	-66	-104	34*	-62	25*
Cc1ccc(C(=O)Nc2ccccc2SCC2CSc3nc4ccccc4c(=O)n32)cc1 (stereo not drawn)	70*	4	41	3	6	7	45*
CCCc1cc(NCc2ccccn2)n2nc(C)c(-c3ccccc3)c2n1	47*	9	-37	·	3	-8	13
O=C(CSc1nc2ccccc2n1-c1ccccc1)Nc1ncc(Cl)cc1Cl	64*	2	27	3	1	52	39*
O=C(Cn1ncc(Cl)c(Cl)c1=O)N1CCc2ccccc21	41*	6	4	95*	-7	135*	21
COc1ccc2cc1Oc1ccc(cc1)CC1c3c(cc(OC)c4c3Oc3cc5c(cc3O4)CCNC5C2)CCN1C (stereo not drawn)	45*	-1	-10	·	1	114*	8
Oc1cc2c(cc1C(c1ccc(Br)cc1)N1CCCC1)OCO2 (stereo not drawn)	3	2	-22	7	10	·	·
CN(Cc1cn(C)nc1-c1ccc(Oc2ccccc2)cc1)CC1COCCO1 (stereo not drawn)	77*	98*	5	15	102*	2	3
COc1cc2ncnc(NCc3ccccc3Cl)c2cc1OC	22*	3	4	11	5	6	36*
CC1CCN(S(=O)(=O)c2cn(CC(=O)N3CCN(c4cccc(C(F)(F)F)c4)CC3)cn2)CC1	2	·	-18	·	·	39	·
SMILES	IEC-6 tox	Ba/F3 V617F tox	KLF5 inh	APP transl inh	BaF3 parental	aSyn 5UTR inh	IEC-6 cytotox cf
Cc1ccc(C)c(S(=O)(=O)N2CCN(C(=O)c3cc(S(=O)(=O)NCc4ccccc4)ccc3C)CC2)c1	-3	·	7	·	·	27	·
Cn1cnc([N+](=O)[O-])c1Sc1ncnc2nc[nH]c12	35*	56*	-5	·	29*	46	47*
O=C(Nc1ccc(Br)cc1)c1cccc(-n2cnnn2)c1	-1	·	-28	·	·	-18	·
NNC(=O)c1cc2ccccc2[nH]1	32*	3	34	90*	3	55	-5
COC(=O)c1cc(-c2ccc(Cl)cc2Cl)n[nH]1	1	2	-96	-14	3	-42	·
O=C(Nc1nc(NC(=O)c2ccco2)n(-c2ccccc2)n1)c1ccccc1	26*	36*	48	46*	51*	79*	41*
